# Where “and” joins values, the source holds several entries; their conditions need not be identical. Equal entries are not always repeated. Structures can show the parent of a compound that is named as a salt. Out of some 5,800 compounds screened, about 620 (11%) showed activity. The list comes from a sample in which actives are over-represented; it also holds similar structures and randomly drawn compounds. A number with no mark means an inactive call.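 The calls were made as follows: active = score above a cut-off or among the top three wells of a plate; in these data no inactive exceeds 0.85.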
# Test system: primary human hepatic stellate cells (donor 1)
# Experiment: scaled lipid accumulation score (0 = DMSO-like, 1 = nortriptyline-like); higher = stronger HSC inactivation (lipid re-accumulation), active = hit call of the paper
# Details: 48 h
# [1] = library stock concentration: 3.33 mM
# [2] = library stock concentration: 10 mM
# [3] = library stock concentration: 1 mM
# [4] = library stock concentration: 80 uM
# [5] = library stock concentration: 400 uM
# [6] = library stock concentration: 2 mM
# [7] = library stock concentration: 15.3 mM
compound,measurement,setting,value
COc1ccccc1OCC(O)COC(N)=O (stereo not drawn) [Methocarbamol],scaled lipid accumulation score,,≤ 0
same,scaled lipid accumulation score,[1],≤ 0
same,scaled lipid accumulation score,library stock concentration: 8.3 mM,≤ -0.001
same,scaled lipid accumulation score,[2],≤ 0
COc1ccccc1OCCNCC(O)COc1cccc2[nH]c3ccccc3c12 (stereo not drawn) [Carvedilol] [listing 1 of 5 here],scaled lipid accumulation score,[2],1.18 (active)
COc1ccccc1OCCNCC(O)COc1cccc2[nH]c3ccccc3c12 (stereo not drawn) [Carvedilol] [listing 2 of 5 here],scaled lipid accumulation score,[2],1.1 (active)
CC(C)NC[C@H](O)COc1cccc2[nH]ccc12 [(S)-(-)-Pindolol],scaled lipid accumulation score,[2],0.001
COc1ccccc1OCCNCC(O)COc1cccc2[nH]c3ccccc3c12 (stereo not drawn) [Carvedilol tartrate],scaled lipid accumulation score,[2],0.276
COc1ccccc1OCCNCC(O)COc1cccc2[nH]c3ccccc3c12 (stereo not drawn) [Carvedilol] [listing 3 of 5 here],scaled lipid accumulation score,[1],≤ 0
same,scaled lipid accumulation score,library stock concentration: 4.9 mM,0.302 and 0.4
COc1ccccc1OCCNCC(O)COc1cccc2[nH]c3ccccc3c12 (stereo not drawn) [Carvedilol] [listing 4 of 5 here],scaled lipid accumulation score,[2],0.936 (active)
CC(C)NC[C@H](O)COc1cccc2[nH]ccc12 [S(-)-Pindolol],scaled lipid accumulation score,[2],≤ -0.07
COc1ccccc1OCC(O)CO (stereo not drawn) [Guaifenesin],scaled lipid accumulation score,,≤ 0
same,scaled lipid accumulation score,[1],≤ 0
same,scaled lipid accumulation score,[2],0.084 and ≤ 0
CC(C)(C)NCC(O)COc1cccc2[nH]c(=O)[nH]c12 (stereo not drawn),scaled lipid accumulation score,[2],≤ -0.047
CC(C)NCC(O)COc1cccc2[nH]ccc12 (stereo not drawn),scaled lipid accumulation score,[2],≤ 0
CC(C)NCC(O)COc1cccc2[nH]ccc12 (stereo not drawn) [Pindolol],scaled lipid accumulation score,,≤ 0
same,scaled lipid accumulation score,library stock concentration: 8.1 mM,≤ -0.006 and 0.131
same,scaled lipid accumulation score,[2],≤ 0 and ≤ -0.055 and 0.071
COc1ccccc1OCCNCC(O)COc1cccc2[nH]c3ccccc3c12 (stereo not drawn) [Carvedilol] [listing 5 of 5 here],scaled lipid accumulation score,[2],1.57 (active)
C[C@](N)(Cc1ccc(O)cc1)C(=O)O [L-alpha-Methyl-p-tyrosine],scaled lipid accumulation score,[2],0.166
CC(C)(C)NS(=O)(=O)c1cncc(-c2cc(F)c3nc(N)nn3c2)c1,scaled lipid accumulation score,[1],≤ 0
same,scaled lipid accumulation score,[2],≤ -0.001
O=C(Cc1ccccc1)NO [Phenylacetohydroxamic acid],scaled lipid accumulation score,[2],≤ 0
CCCC(=O)O[C@]1(C(=O)COC(C)=O)CC[C@H]2[C@@H]3C[C@H](F)C4=CC(=O)C=C[C@]4(C)[C@@]3(F)[C@@H](O)C[C@@]21C [Difluprednate],scaled lipid accumulation score,[1],≤ 0
same,scaled lipid accumulation score,[2],≤ -0.001
O=NN(CCCl)C(=O)NCCCl [Carmustine],scaled lipid accumulation score,library stock concentration: 9.3 mM,≤ 0
same,scaled lipid accumulation score,[2],≤ 0
C[N+](C)(C)CCO.[Br-] [Choline bromide],scaled lipid accumulation score,[2],≤ 0
CC(C)C[C@@H]1NC(=O)[C@H](CCCN)NC(=O)[C@H](C(C)C)NC(=O)[C@H](Cc2ccc(O)cc2)N[C@@H](CCC(=O)O)C(=O)N[C@@H](CC(N)=O)C(=O)[C@@H](Cc2ccccc2)NC(=O)[C@H](Cc2ccccc2)NC(=O)[C@@H]2CCCN2C(=O)[C@@H](Cc2ccccc2)NC1=O [Tyrothricin],scaled lipid accumulation score,library stock concentration: 1.6 mM,≤ 0
same,scaled lipid accumulation score,[2],≤ 0
COC(=O)CCCCCCC1C(O)CC(O)C1CCC(O)CSc1ccccc1F (stereo not drawn),scaled lipid accumulation score,[3],≤ 0
CC(=O)O/N=C1\C(=O)N(Cc2cc(Cl)ccc2Cl)c2ccc(Cl)cc21,scaled lipid accumulation score,[1],≤ -0.009
same,scaled lipid accumulation score,[2],≤ 0
NC(C(=O)O)c1cc(O)cc(O)c1 (racemic),scaled lipid accumulation score,[2],0.017
C[C@H](O)[C@H](O)[C@@H](O)[C@@H](O)C=O [L-(+)-Rhamnose Monohydrate],scaled lipid accumulation score,[1],≤ 0
same,scaled lipid accumulation score,[2],≤ 0
CC(C)Nc1cccnc1N1CCN(C(=O)c2cc3cc(NS(C)(=O)=O)ccc3[nH]2)CC1 [Delavirdine mesylate],scaled lipid accumulation score,library stock concentration: 4.4 mM,≤ -0.006
COc1cc(Nc2ncc3ccn(-c4cccc(CCC#N)c4)c3n2)cc(OC)c1OC [Keratinocyte Differentiation Inducer],scaled lipid accumulation score,[1],0.501 and ≤ 0
COc1cc(Nc2ncc(F)c(Nc3ccc4c(n3)NC(=O)C(C)(C)O4)n2)cc(OC)c1OC.O=S(=O)(O)c1ccccc1,scaled lipid accumulation score,[2],0.882 (active)
COc1cc(Nc2ncc3c(n2)-c2ccc(Cl)cc2C(c2c(F)cccc2OC)=NC3)ccc1C(=O)O [Alisertib (MLN8237)],scaled lipid accumulation score,[1],≤ 0
same,scaled lipid accumulation score,[2],≤ 0
COc1cc(Nc2ncc(F)c(Nc3ccc4c(n3)NC(=O)C(C)(C)O4)n2)cc(OC)c1OC [listing 1 of 2 here],scaled lipid accumulation score,[4],≤ 0
same,scaled lipid accumulation score,[5],0.072
same,scaled lipid accumulation score,[6],0.159
same,scaled lipid accumulation score,[1],0.03
C=CC(=O)Nc1cccc(Nc2nc(Nc3ccc(OCCOC)cc3)ncc2F)c1,scaled lipid accumulation score,[1],≤ -0.009
same,scaled lipid accumulation score,[2],0.576
COc1cc(Nc2ncc(F)c(Nc3ccc4c(n3)N(COP(=O)(O)O)C(=O)C(C)(C)O4)n2)cc(OC)c1OC [Fostamatinib (R788)] [listing 1 of 2 here],scaled lipid accumulation score,[1],0.198
C=CC(=O)Nc1cccc(Nc2nc(Nc3ccc(OCCOC)cc3)ncc2F)c1 [Spebrutinib],scaled lipid accumulation score,[4],≤ -0.001
same,scaled lipid accumulation score,[5],≤ -0.001
same,scaled lipid accumulation score,[6],≤ -0.001
same,scaled lipid accumulation score,[2],0.202
COc1cc(Nc2ncc(F)c(Nc3ccc4c(n3)NC(=O)C(C)(C)O4)n2)cc(OC)c1OC [listing 2 of 2 here],scaled lipid accumulation score,[2],1.06 (active)
COc1cc(Nc2ncc(F)c(Nc3ccc4c(n3)NC(=O)C(C)(C)O4)n2)cc(OC)c1OC [R406 (free base)],scaled lipid accumulation score,[1],0.918 (active)
same,scaled lipid accumulation score,[2],1.16 (active)
COc1cc(Nc2ncc(F)c(Nc3ccc4c(n3)N(COP(=O)(O)O)C(=O)C(C)(C)O4)n2)cc(OC)c1OC [Fostamatinib (R788)] [listing 2 of 2 here],scaled lipid accumulation score,[2],1.01 (active)
COc1cc(Nc2ncc3c(n2)-c2ccc(Cl)cc2C(c2c(F)cccc2OC)=NC3)ccc1C(=O)O [Alisertib],scaled lipid accumulation score,[4],≤ 0
same,scaled lipid accumulation score,[5],≤ 0
same,scaled lipid accumulation score,[6],≤ 0
same,scaled lipid accumulation score,[2],≤ 0
CCCC(CCC)C(=O)O[C@H]1C[C@H]2CC[C@@H](C1)[N+]2(C)C [Anisotropine methyl bromide],scaled lipid accumulation score,[2],0.296
OC[C@H]1O[C@H](O[C@H]2[C@H](O)[C@@H](O)C(O)O[C@@H]2CO)[C@H](O)[C@@H](O)[C@@H]1O (stereo partly drawn),scaled lipid accumulation score,[2],≤ 0
Nc1nc2c(ccc3ccccc32)s1,scaled lipid accumulation score,[2],≤ 0
CC1=C(C)C(=O)C(CCCCC#CCCCC#CCO)=C(C)C1=O,scaled lipid accumulation score,[2],0.105
same,scaled lipid accumulation score,[7],≤ -0.012
CC1=C(C)C(=O)C(CCCCC#CCCCC#CCO)=C(C)C1=O [Docebenone],scaled lipid accumulation score,library stock concentration: 6.1 mM,≤ -0.006
O=C(O)CCNc1cc(N2CCc3ccccc3CC2)nc(-c2cccnc2)n1,scaled lipid accumulation score,[4],≤ 0
same,scaled lipid accumulation score,[5],≤ 0
same,scaled lipid accumulation score,[6],≤ 0
same,scaled lipid accumulation score,[2],≤ 0
CC(C)(C)OC(=O)N[C@H]1CCCCC/C=C\[C@@H]2C[C@@]2(C(=O)NS(=O)(=O)C2CC2)NC(=O)[C@@H]2C[C@@H](OC(=O)N3Cc4cccc(F)c4C3)CN2C1=O [Danoprevir (ITMN-191)],scaled lipid accumulation score,[1],0.049
same,scaled lipid accumulation score,[2],≤ 0
CO[C@H]1C[C@@H]2CC[C@@H](C)[C@@](O)(O2)C(=O)C(=O)N2CCCC[C@H]2C(=O)O[C@H]([C@H](C)C[C@@H]2CC[C@@H](O)[C@H](OC)C2)CC(=O)[C@H](C)/C=C(\C)[C@@H](O)[C@@H](OC)C(=O)[C@H](C)C[C@H](C)/C=C/C=C/C=C/1C [Rapamycin],scaled lipid accumulation score,[4],≤ 0
same,scaled lipid accumulation score,[5],≤ 0
same,scaled lipid accumulation score,[3],≤ 0
same,scaled lipid accumulation score,[6],≤ 0
same,scaled lipid accumulation score,[1],≤ 0
same,scaled lipid accumulation score,[2],≤ 0
CO[C@H]1C[C@@H]2CC[C@@H](C)[C@@](O)(O2)C(=O)C(=O)N2CCCC[C@H]2C(=O)O[C@H]([C@H](C)C[C@@H]2CC[C@@H](O)[C@H](OC)C2)CC(=O)[C@H](C)/C=C(\C)[C@@H](O)[C@@H](OC)C(=O)[C@H](C)C[C@H](C)/C=C/C=C/C=C/1C [Rapamycin (Sirolimus)],scaled lipid accumulation score,[1],0.037
same,scaled lipid accumulation score,[2],≤ 0
O=C1NC(=O)c2c1c(-c1ccccc1)cc1[nH]c3ccc(O)cc3c21,scaled lipid accumulation score,[2],≤ -0.055 and ≤ -0.001
OCCN1CCN(CCCN2c3ccccc3Sc3ccc(C(F)(F)F)cc32)CC1 [Fluphenazine hydrochloride],scaled lipid accumulation score,[2],0.407
OCCN1CCN(CCCN2c3ccccc3Sc3ccc(C(F)(F)F)cc32)CC1,scaled lipid accumulation score,[2],1.34 (active)
OCCN1CCN(CCCN2c3ccccc3Sc3ccc(C(F)(F)F)cc32)CC1 [Fluphenazine dihydrochloride],scaled lipid accumulation score,,0.627
same,scaled lipid accumulation score,[2],≤ -0.07
CC(C)(O)C1CCC(C)(C2C(O)CC3(C)C4CC(OC5OC(CO)C(O)C(O)C5O)C5C(C)(C)C(OC6OCC(O)C(O)C6O)CCC56CC46CCC23C)O1 (stereo not drawn) [Astragaloside A],scaled lipid accumulation score,[1],0.019
same,scaled lipid accumulation score,[2],≤ 0
"CCCCC/C=C\C/C=C\C/C=C\CCCC/C=C\CCC(=O)O [cis-4,10,13,16-Docosatetraenoic Acid]",scaled lipid accumulation score,[3],≤ 0
CCCCC[C@H](O)/C=C/[C@H]1[C@H](O)CC(=O)[C@@H]1C/C=C\CCCC(=O)OC [Prostaglandin E2 methyl ester],scaled lipid accumulation score,[3],≤ 0
C[C@@H](NCCCc1cccc(C(F)(F)F)c1)c1cccc2ccccc12 [Cinacalcet HCl],scaled lipid accumulation score,[1],0.207
same,scaled lipid accumulation score,[2],0.351
O=C1CC(=O)c2c(Cl)c(Cl)c(Cl)c(Cl)c21,scaled lipid accumulation score,[1],≤ -0.009
same,scaled lipid accumulation score,[2],0.011
CC(C)n1cnc2c(NCCc3ccc(O)cc3)nc(-c3csc4ccccc34)nc21 [StemRegenin 1 (SR1)] [listing 1 of 2 here],scaled lipid accumulation score,[1],≤ 0
CC(C)n1cnc2c(NCCc3ccc(O)cc3)nc(-c3csc4ccccc34)nc21 [StemRegenin 1 (SR1)] [listing 2 of 2 here],scaled lipid accumulation score,[2],0.919 (active)
CC(C)n1cnc2c(NCc3ccccc3)nc(NCCO)nc21 [N9-Isopropylolomoucine],scaled lipid accumulation score,[7],≤ -0.012

# Reference: the supplement of paper PMC9135407
